# From the supplement of paper PMC12636033
# ± gives the standard deviation of the averaged measurements. In all, about 33,000 sequences were measured (“E-score (rank enrichment, -0.5 to 0.5)”: median about -0.0075, highest 2% from about 0.23 on). The sample as a whole holds a higher share of the highest values than the screen did.
# Test system: WT Max(13-93) synthetic (M65Nle)
# Assay: PBM 8-mer E-score (E-score (rank enrichment, -0.5 to 0.5)); higher = stronger preferential binding
# Protocol: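 Protein binding microarray (universal PBM chip covering all 10-mers in fixed probe flanks) with chemically synthesized human Max(13-93) bHLH-LZ analogs (not full-length Max) bearing noncanonical residues (hArg, Tha, Aib, Nle at 65) and aromatic Cys staples. Read-out per 8-mer (and its reverse complement): E-score (rank-based enrichment, -0.5 to 0.5) and Z-score of median probe intensity.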
row,Sequence,PBM 8-mer E-score
1,GCGATGTA,-0.0179 ± 0.03
2,AAAAACGA,0.25 ± 0.03
3,AATGAATC,-0.141 ± 0.014
4,ACGCACGC,0.205 ± 0.014
5,CGTTCAGC,-0.266 ± 0.082
6,ATCACACC,0.0527 ± 0.072
7,ATGCATGA,0.244 ± 0.02
8,AAGCAGGC,-0.0736 ± 0.011
9,GTGATAAA,0.143 ± 0.05
10,ATACTAAA,0.236 ± 0.0049
11,CGACTTAG,-0.0474 ± 0.049
12,CATGTGTA,0.357 ± 0.029
13,CATTAATA,0.119 ± 0.11
14,CAAGGCTA,-0.0688 ± 0.18
15,AGGTGTTC,0.0938 ± 0.013
16,ACCCAGAG,-0.0559 ± 0.026
17,GGTTATTA,0.126 ± 0.0068
18,AAAATAGG,0.031 ± 0.16
19,CTATCATA,0.1619 ± 0.00089
20,CGTGGAAG,0.176 ± 0.0075
21,AGTAAAAA,0.207 ± 0.023
22,AGACAACC,0.0303 ± 0.033
23,CGCTAAGC,-0.187 ± 0.092
24,GTACATAA,0.236 ± 0.0032
25,AACGAAGA,0.0931 ± 0.055

row,Sequence,PBM 8-mer E-score
1,TGGAGGAA,-0.0087 ± 0.04
2,GACCATCA,-0.057 ± 0.034
3,CATGTTTA,0.302 ± 0.07
4,TATTAGCA,0.103 ± 0.035
5,GCACGTGA,0.4391 ± 0.0016
6,GTAGAGAC,-0.0752 ± 0.086
7,CGTGCACA,0.176 ± 0.0077
8,ACATCGCC,0.0533 ± 0.012
9,CATCATTA,0.238 ± 0.034
10,CGCCTCGA,-0.0745 ± 0.097
11,CCGTGGCA,-0.0466 ± 0.052
12,GCATGCGA,0.238 ± 0.0068
13,GATCTTAA,0.0118 ± 0.0058
14,TGCGTACA,0.188 ± 0.13
15,CATGCATG,0.261 ± 0.073
16,AATTAAGC,0.0692 ± 0.079
17,ATTTCGTC,0.242 ± 0.011
18,ATAATACG,0.179 ± 0.092
19,AGCATGTG,0.295 ± 0.0053
20,TGTTTCAA,0.241 ± 0.011
21,AGATTACC,-0.00321 ± 0.065
22,ACCTATCT,0.211 ± 0.065
23,ACGTGTAG,0.1905 ± 0.0018
24,GAATAACA,0.242 ± 0.094
25,TACAAATA,0.154 ± 0.042

row,Sequence,PBM 8-mer E-score
1,CTAAATTA,0.0753 ± 0.031
2,AACATACC,0.0333 ± 0.06
3,CAAATTAC,0.177 ± 0.062
4,AACCCCCT,-0.12 ± 0.022
5,CATGATGG,-0.0865 ± 0.045
6,ACTTGGGG,0.0672 ± 0.1
7,ACGTGGAG,0.338 ± 0.049
8,AATTAGTA,0.249 ± 0.075
9,CCGGCCCA,-0.197 ± 0.085
10,GAAATCAA,0.138 ± 0.029
11,CTATATAA,0.0196 ± 0.063
12,CCGCCCCC,-0.124 ± 0.051
13,AAAAGAGT,0.0215 ± 0.025
14,CAAAATGA,0.287 ± 0.014
15,ATCAATTC,0.0046 ± 0.15
16,AAACAAAG,0.114 ± 0.032
17,AAGACTCT,0.0105 ± 0.12
18,CACGGTAG,-0.0473 ± 0.022
19,CTCAAAGC,-0.0195 ± 0.016
20,ATGATAAC,0.206 ± 0.023
21,AACGCAGC,-0.1 ± 0.048
22,AGTTGTGG,0.00744 ± 0.15
23,ACTGATCG,-0.106 ± 0.045
24,AAGCGGGT,-0.0582 ± 0.061
25,AGATAACG,0.256 ± 0.041

row,Sequence,PBM 8-mer E-score
1,AATTCCCA,0.282 ± 0.0091
2,ACGAGGCC,-0.0195 ± 0.14
3,AATGATCC,-0.122 ± 0.097
4,AGAGCTAG,-0.0196 ± 0.051
5,AAATTATG,0.127 ± 0.011
6,TGAGATAA,0.116 ± 0.07
7,TATCTGCA,0.0121 ± 0.066
8,ACTAGTAG,0.11 ± 0.088
9,CACGTAGC,0.0038 ± 0.017
10,ATTTAAAC,0.263 ± 0.046
11,CGAACTTC,-0.102 ± 0.023
12,AGTTGCTC,-0.143 ± 0.047
13,CGCGTGAG,0.0752 ± 0.04
14,AATATATG,0.251 ± 0.011
15,CATGTGCA,0.321 ± 0.025
16,ATCAGGTG,0.0403 ± 0.029
17,ATTCAACC,-0.0085 ± 0.021
18,CAGCATGC,0.237 ± 0.04
19,CGACCAGC,-0.0396 ± 0.11
20,AATTATAC,0.1451 ± 0.00023
21,GTTTCCTA,0.257 ± 0.11
22,CAAAATGG,0.116 ± 0.0099
23,CGAGCTCC,0.00928 ± 0.0055
24,AAGATACA,0.258 ± 0.015
25,CAAACACG,0.285 ± 0.064

row,Sequence,PBM 8-mer E-score
1,ATATACAG,0.234 ± 0.0072
2,GTGTGTTA,0.242 ± 0.099
3,CCGTGGCC,-0.112 ± 0.013
4,ACCATGAT,0.136 ± 0.019
5,CAGTAACG,-0.0368 ± 0.021
6,AGTTATTG,0.127 ± 0.066
7,CTTTATAA,0.127 ± 0.026
8,CATAGGTA,0.00152 ± 0.065
9,GGTGGAAA,0.0407 ± 0.064
10,ATAAAGTA,0.18 ± 0.043
11,CGTTATAA,0.0918 ± 0.12
12,ATGTGGAC,0.238 ± 0.018
13,AATTGGCA,0.139 ± 0.04
14,GATGTGGA,0.152 ± 0.011
15,CCCCCGCC,0.0274 ± 0.11
16,AATATATA,0.175 ± 0.01
17,CTTCGCTC,-0.143 ± 0.067
18,AAACGTTC,0.138 ± 0.043
19,CGTGTTTA,0.274 ± 0.019
20,AAGAAATA,0.129 ± 0.0058
21,GCTCACTA,0.105 ± 0.0026
22,CCACATGC,0.327 ± 0.06
23,ACCGGCAC,0.0185 ± 0.12
24,AAGTCCGG,-0.0703 ± 0.083
25,CGCAGCCA,-0.117 ± 0.093

row,Sequence,PBM 8-mer E-score
1,ATGATGCC,-0.00394 ± 0.018
2,ATGGCTAG,0.0642 ± 0.13
3,AACGTGGA,0.153 ± 0.036
4,GATTATTA,0.146 ± 0.14
5,AAATGGTA,0.253 ± 0.056
6,CACGCGTA,0.165 ± 0.036
7,AATCATGG,0.0882 ± 0.19
8,AATGCAAC,0.172 ± 0.014
9,ACAAATGG,0.196 ± 0.099
10,ATAACACC,0.106 ± 0.076
11,CATTATAA,0.107 ± 0.051
12,ATTAAACA,0.095 ± 0.031
13,CTACGTCC,-0.0109 ± 0.12
14,CAATGGTA,0.15 ± 0.041
15,GCGTGTCC,0.127 ± 0.037
16,ACGTGGTC,0.312 ± 0.022
17,ATCATGAA,0.0859 ± 0.037
18,ACGCCAGC,-0.269 ± 0.085
19,CACATACG,0.0417 ± 0.11
20,AATTATCG,0.132 ± 0.064
21,AGAATAAT,0.177 ± 0.0073
22,ACATGCAG,0.126 ± 0.044
23,ACAGCGTC,0.0682 ± 0.028
24,AACAATTA,0.248 ± 0.061
25,CTATGTCA,0.0959 ± 0.026

row,Sequence,PBM 8-mer E-score
1,CAAGTGGG,0.0824 ± 0.037
2,GGACGCGA,-0.0617 ± 0.22
3,ACACCGCA,-0.148 ± 0.046
4,ATGAATGA,0.126 ± 0.034
5,AACATGCT,0.242 ± 0.035
6,ACATGATA,0.269 ± 0.038
7,CAGCGGGA,-0.165 ± 0.016
8,AAATGTAC,0.268 ± 0.026
9,GTAAAACA,0.142 ± 0.14
10,ATCATATC,0.134 ± 0.044
11,ACTAGGTA,0.102 ± 0.04
12,CATATACA,0.271 ± 0.067
13,CATTATTC,0.137 ± 0.063
14,AAACACAT,0.287 ± 0.014
15,CGTCGAAG,-0.152 ± 0.018
16,CTGCCCCC,-0.128 ± 0.089
17,AACCTCAT,0.156 ± 0.065
18,CCATGATC,-0.0246 ± 0.092
19,ATGATAAA,0.181 ± 0.084
20,CAGAGGTA,0.0024 ± 0.058
21,TCGTGGCA,0.219 ± 0.1
22,ATGAACCA,0.145 ± 0.06
